This is an account of results in PubChem BioAssay (EPA / NIEHS).

Records with an inconclusive call do not appear. Active and inactive are the calls of the source. The calls were made as follows: active = hit-call score of the fitted dose curve at least 0.9, where 1 is the maximum; inconclusive = response in the unintended direction; inactive = score below 0.9.

A short description of the test: ATG_GAL4_TRANS: Attagene TRANS-FACTORIAL HepG2 Assay for GAL4 (Internal Marker) (AID 2282976). The following applies: HepG2 Attagene TRANS GAL4 internal marker reporter. As for the experimental part: ATG_TRANS is a cell-based, multiplexed-readout assay that uses HepG2, a human liver cell line, with measurements taken at 24 hours after chemical dosing in a 24-well plate.ATG_GAL4_TRANS is one of 30 assay component(s) measured or calculated from the ATG_TRANS assay. It is designed to make measurements of mRNA induction, a form of inducible reporter, as detected with fluorescence intensity signals by Reverse transcription polymerase chain reaction (RT-PCR) and Capillary electrophoresis technology.Data from the assay component ATG_GAL4_TRANS was analyzed into 1 assay endpoint. This assay endpoint, ATG_GAL4_TRANS, was analyzed in the positive analysis fitting direction relative to DMSO as the negative control and baseline of activity. Using a type of inducible reporter, measures of mRNA for gain-of-signal activity can be used to understand the background control at the transcription factor-level as they relate to the gene . Furthermore, this assay endpoint can be referred to as a secondary readout, because this assay has produced multiple assay endpoints where this one serves a background control function. To generalize the intended target to other relatable targets, this assay endpoint is annotated to the background measurement intended target family, where the subfamily is baseline control.
Human liver HepG2 cells are transiently transfected with multiple reporter transcription units (MRTUs) in 6-well plates using FuGene 6 reagent (Roche; 3 ml FuGene/1 mg DNA). The MRTU constructs are regulated by a cis-regulating element (promoter). […] A major difference between the CIS and TRANS system is that in CIS activities of endogenous TFs are measured, whereas the TRANS assay evaluates changes in activities of exogenous, chimeric NR-Gal4 proteins. […] At the end of 24 hour incubation, total RNA was isolated using TriZol reagent (Invitrogen). The isolated RNA is then reverse-transcribed using oligo(dT) primer and Mo-MLV reverse transcriptase (Invitrogen) with DNAse I (Ambion) treatment for 30 min. The one-tenth of the produced cDNA was amplified by PCR using Taq DNA polymerase (Invitrogen) and two reporter sequence-specific primers. The PCR products were fluorescently labeled by primer extension with 6-arboxyfluorescein (6-FAM) 5'-labeled reporter sequence-specific primer (2 min at 95 C, 20 s at 68 C and 10 min at 72 C) and these products were digested with 5U of HpaI (New England Biolabs) for 2h at 37 C. The fragments were purified using Qiaquick PCR columns (Qiagen), analyzed on an ABI 3130xL genetic analyzer (Applied Biosystems) with peak positions identified by using a set of X-rhodamine (ROX)-labeled MapMarker1000 molecular weight standards (BioVentures). The raw capillary electrophoresis data was processed using Attagraph software (Attagene).
`Cc1cc(Cc2ccc(N)c(C)c2)ccc1N`: the call was inactive. The same measure for `CC(=O)O[C@]1(C(C)=O)CC[C@H]2[C@@H]3C=C(Cl)C4=CC(=O)[C@@H]5C[C@@H]5[C@]4(C)[C@H]3CC[C@@]21C`: “inactive”; for `CSc1ccc(Oc2ccc(S(N)(=O)=O)cc2CN(C)C)cc1C`: “inactive”. Turning to `Cn1cnc2c1c(=O)[nH]c(=O)n2C`, the result was inactive.

In the case of `CC(=O)[C@@]1(O)CC[C@H]2[C@@H]3CCC4=CC(=O)CC[C@]4(C)[C@H]3CC[C@@]21C`, the outcome was inactive. Consider `O=C(N[C@@H](c1ccccc1)[C@@H]1CCCCN1)c1cccc(C(F)(F)F)c1Cl`, for which the compound was classed as inactive.

Regarding `CC(C)c1cccc(C(C)C)c1NC(=O)NS(=O)(=O)c1cc(C(C)(C)O)co1`, the result was inactive. In the case of `CC(=O)CC(c1ccccc1)c1c(O)c2ccccc2oc1=O` (stereo not given), the compound was classed as inactive.

Take `CCOCCOCCO`: the call was inactive.

Take `Cc1occc(=O)c1O`: the result was inactive.

With `O=C(O)c1[nH]n(-c2ccc(S(=O)(=O)O)cc2)c(=O)c1N=Nc1ccc(S(=O)(=O)O)cc1`, the outcome was inactive.

For `O=Cc1ccccc1C=O`, the compound was called inactive. Turning to `N[C@@H](Cc1c[nH]c2ccccc12)C(=O)O`, the call was inactive.

On to `O=C(O)c1cccnc1`, for which the result was inactive.

On to `O=[Si]=O`, for which the compound was called inactive. The same measure for `CCc1cc(C2=C(C(=O)O)N(c3ccccc3C(F)(F)F)S(=O)(=O)c3ccccc32)cc2c1OCO2`: “inactive”.

As to `CC(C)OC(=O)C(C)(C)Oc1ccc(C(=O)c2ccc(Cl)cc2)cc1`, the compound was called inactive. `CC1(C)C(=O)NC(=O)N1CO`: the result was inactive. The same measure for `CCCCCCC(C=O)=Cc1ccccc1`: “inactive”; for `NC1CCCCC1`: “inactive”. The same measure for `O=C(Oc1ccccc1)c1cccc(C(=O)Oc2ccccc2)c1`: “inactive”; for `O=NO`: “inactive”. The same measure for `O=C1c2c(O)cccc2Cc2cccc(O)c21`: “inactive”; for `S=c1[nH]c2ccccc2s1`: “inactive”; for `O=C1O[C@H]([C@H](O)CO)C(O)=C1O`: “inactive”. As to `CCN(CC)CCOc1ccc(C(=C(Cl)c2ccccc2)c2ccccc2)cc1`, the outcome was inactive. Then `CO[C@@H]1COCC[C@@H]1N[C@@H]1CC[C@@](C(=O)N2CCc3ncc(C(F)(F)F)cc3C2)(C(C)C)C1`, with “inactive”.

In the case of `O=C(NS(=O)(=O)/C=C/c1cccs1)c1ccc(F)cc1Br`, the compound was called inactive. For `O=C1CCCCC1`, the compound was classed as inactive. `CCCCC(CC)COP(=O)(OCC(CC)CCCC)OCC(CC)CCCC` (stereo not given): the call was inactive. As for `CC(N)=O`, the compound was called inactive. The same measure for `C/C=C/C=C/C(=O)O`: “inactive”. In the case of `CC(=O)OC1CC(C)OC(C)O1` (stereo not given), the compound was called inactive. The same measure for `CC(C)NCC(O)c1ccc(O)c(O)c1` (stereo not given): “inactive”; for `CC(C)(O)c1ccc(CNC(=O)c2cccnc2Oc2ccc(F)cc2)cc1`: “inactive”.
